Experimental data: PubChem BioAssay (NCATS)
Inconclusive results are not listed. Calls of active or inactive are those of the source. Calls follow the shape of the dose curve; as a rule, active = well fitted inhibition curve with a large enough effect; inconclusive = small, poorly fitted or top-dose-only effect; inactive = flat fitted curve, though single readings scatter.

Tests used:
CRL-7250 = normal cell line; assay: Cytotoxic Profiling of Annotated Libraries Using Quantitative High-Throughput Screening (AID 1296008); conditions: Five cell lines viability, CellTiter-Glo ATP luminescence, 48-72 h; max response: hits give low values; as to max response: % is scaled to controls: 0 for no effect and ±100 for the full control effect
In short: (§1)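 Compounds were pin-transferred onto cells and incubated 48 or 72 hr at 37 degree Celsius, 95% humidity. CellTiter-Glo was added, plates sat 10 min at room temperature, then ATP-coupled luminescence was imaged as the viability read-out.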

HEK293 = assay: as above; conditions: Five cell lines viability, CellTiter-Glo ATP luminescence, 48-72 h; max response: hits give low values
In short: as §1

HaCat = assay: as above; conditions: Five cell lines viability, CellTiter-Glo ATP luminescence, 48-72 h; max response: hits give low values
In short: as §1

KB-3-1 = assay: as above; conditions: Five cell lines viability, CellTiter-Glo ATP luminescence, 48-72 h; max response: hits give low values
In short: as §1

NIH3T3 = assay: as above; conditions: Five cell lines viability, CellTiter-Glo ATP luminescence, 48-72 h; max response: hits give low values
In short: as §1

HEK293T = assay: qHTS assay to identify novel small-molecules to repurpose for Merkel cell carcinoma treatment (AID 1296009); conditions: MCC and control cell lines, CellTiter-Glo viability, 72 h; at 44.8 µM (top of the series) unless noted
In short: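 Cells exposed to NPC (8-point) and MIPE (11-point) compound dilutions for 72 hr at 37 degree celsius; viability read by CellTiter-Glo luminescence, normalized to no-cell and DMSO in-plate controls.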

JCK = assay: qHTS profiling for inhibitors of Plasmodium falciparum proliferation (AID 504749);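 also: 0% = DMSO vehicle and full inhibition = artemisinin control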; conditions: P. falciparum in erythrocytes, SYBR Green DNA, 72 h; series mostly up to 28.7 µM
In short: (§2)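 P. falciparum-infected erythrocytes (0.3% parasitemia, 2.5% hematocrit final) were exposed to compounds for 72 h at 37 C in 5% CO2, then lysed with SYBR Green buffer overnight at room temperature; parasite DNA fluorescence was normalized to artemisinin and DMSO controls.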

N140 = assay: as above; conditions: P. falciparum in erythrocytes, SYBR Green DNA, 72 h; series mostly up to 28.7 µM
In short: as §2

P94_40 = assay: as above; conditions: P. falciparum in erythrocytes, SYBR Green DNA, 72 h; series mostly up to 28.7 µM
In short: as §2

PAD = assay: as above; conditions: P. falciparum in erythrocytes, SYBR Green DNA, 72 h; series mostly up to 28.7 µM
In short: as §2

PC15 = assay: as above; conditions: P. falciparum in erythrocytes, SYBR Green DNA, 72 h; series mostly up to 28.7 µM
In short: as §2

PC26 = assay: as above; conditions: P. falciparum in erythrocytes, SYBR Green DNA, 72 h; series mostly up to 28.7 µM
In short: as §2

PC49 = assay: as above; conditions: P. falciparum in erythrocytes, SYBR Green DNA, 72 h; series mostly up to 28.7 µM
In short: as §2

SC27B = assay: as above; conditions: P. falciparum in erythrocytes, SYBR Green DNA, 72 h; series mostly up to 28.7 µM
In short: as §2

TAB109 = assay: as above; conditions: P. falciparum in erythrocytes, SYBR Green DNA, 72 h; series mostly up to 28.7 µM
In short: as §2

TAB113 = assay: as above; conditions: P. falciparum in erythrocytes, SYBR Green DNA, 72 h; series mostly up to 28.7 µM
In short: as §2

TAB165 = assay: as above; conditions: P. falciparum in erythrocytes, SYBR Green DNA, 72 h; series mostly up to 28.7 µM
In short: as §2

W2 = assay: as above; conditions: P. falciparum in erythrocytes, SYBR Green DNA, 72 h; series mostly up to 28.7 µM
In short: as §2

Measured: max response
Also: nearly all actives have a fitted effect of over 60% in size.

CCOC(=O)C(CCc1ccccc1)NC1CCCN2CCCC(C(=O)O)N2C1=O (stereo not given)
inactive: CRL-7250 2.69% | HEK293 | HaCat 1.44% | KB-3-1 2.78% | NIH3T3 0.311% | HEK293T

CC1CCC2C(C(=O)O)=CC3(O)CC(C)(C)CC123 (stereo not given)
inactive: CRL-7250 2.87% | HEK293 | HaCat 0.596% | KB-3-1 4.07% | NIH3T3 1.6% | HEK293T

C[C@@H]1C(=O)O[C@H](C)[C@H]1C[C@@H](O)[C@](C)(O)[C@H]1CC[C@@]2(O)C3=CC(=O)[C@@H]4C[C@@H](O)[C@@H](O)C[C@]4(C)C3CC[C@]12C (stereo not given in full)
inactive: CRL-7250 -1.86% | HEK293 | HaCat -25% | KB-3-1 8.3% | NIH3T3 1.28% | HEK293T inactive [at 17.4 µM]

CCOC(=O)C(CCc1ccccc1)NC(C)C(=O)N1Cc2ccccc2CC1C(=O)O (stereo not given)
inactive: JCK | N140 | P94_40 | PAD | PC15 | PC26 | PC49 | SC27B | TAB109 | TAB113 | TAB165 | W2 | CRL-7250 -6.01% | HEK293 -4.89% | HaCat -10.9% | KB-3-1 -4.78% | NIH3T3

CC(CCc1ccc(O)cc1)O[C@@H]1O[C@H](CO[C@@H]2OC(CO)[C@H](O)[C@H]2O)[C@@H](O)[C@H](O)[C@H]1O (stereo not given in full)
inactive: CRL-7250 -0.0719% | HEK293 | HaCat -7.01% | KB-3-1 | NIH3T3 -1.05% | HEK293T inactive [at 17.4 µM]

Cc1ccccc1NC(=O)Nc1ccc(CN2C(=O)N([C@@H](CC(C)C)C(=O)N[C@@H](CC(=O)O)c3ccccc3)C(=O)C2(C)C)cc1
inactive: CRL-7250 -13.5% | HEK293 | HaCat 3.16% | KB-3-1 | NIH3T3 -0.819% | HEK293T

O=C(OC[C@H]1O[C@H](O[C@H]2CO[C@H](CO)[C@@H](O)[C@@H]2O)[C@H](O)[C@@H](O)[C@H]1O)c1ccccc1
inactive: CRL-7250 -5.33% | HEK293 | HaCat -15.9% | KB-3-1 -0.911% | NIH3T3 4.33% | HEK293T inactive [at 17.4 µM]

CC1(C)C=Cc2c(ccc3c2N=C2C(C)(C)[C@@H]4C[C@]56CCCN5C(=O)[C@@]4(C[C@]23O)NC6=O)O1
inactive: CRL-7250 3.82% | HEK293 | HaCat 3.57% | KB-3-1 | NIH3T3 -4.67% | HEK293T inactive [at 17.4 µM]

O=C(O[C@@H]1O[C@H](CO)[C@@H](O)[C@H](O)[C@H]1O)c1ccccc1
inactive: CRL-7250 | HEK293 | HaCat 4.66% | KB-3-1 | NIH3T3 4.36% | HEK293T

CC1(C)CC[C@]2(C(=O)O)CC[C@]3(C)C(=CCC4[C@@]5(C)CC[C@H](O[C@H]6O[C@H](C(=O)O)[C@@H](O)[C@H](O[C@@H]7O[C@H](CO)[C@H](O)[C@H](O)[C@H]7O)[C@H]6O)C(C)(C)C5CC[C@]43C)[C@@H]2C1 (stereo not given in full)
inactive: CRL-7250 | HEK293 | HaCat 3.39% | KB-3-1 4.97% | NIH3T3 -6.78% | HEK293T inactive [at 9.27 µM]

C/C(CO)=C1/CCC23COC(C2)C(O)(C(=O)O)CCC13 (stereo not given)
inactive: CRL-7250 1.3% | HEK293 | HaCat 0.569% | KB-3-1 2.82% | NIH3T3 -0.495% | HEK293T

C=CC(C)(CC/C=C(\C)C(=O)OC)OC1OC(COC(=O)CC(C)(O)CC(=O)O)C(O)C(O)C1O (stereo not given)
inactive: CRL-7250 -11.6% | HEK293 | HaCat 3.32% | KB-3-1 1.2% | NIH3T3 -0.702% | HEK293T inactive [at 17.4 µM]

C=C[C@H]1[C@H](O[C@@H]2O[C@H](CO)[C@@H](O)[C@H](O)[C@H]2O)OC=C2C(=O)N3Cc4c([nH]c5ccccc5c4=O)[C@@H]3C[C@H]21
inactive: CRL-7250 | HEK293 | HaCat -8.84% | KB-3-1 | NIH3T3 -10.2% | HEK293T inactive [at 17.4 µM]

C=C[C@@](C)(CCC=C(C)C)O[C@@H]1O[C@H](CO[C@@H]2OC[C@H](O)[C@H](O)[C@H]2O)[C@@H](O)[C@H](O)[C@H]1O
inactive: CRL-7250 | HEK293 | HaCat 0.544% | KB-3-1 | NIH3T3 4.46% | HEK293T inactive [at 17.4 µM]
